Rows were chosen to be rich in hits. Some 2.5% of all compounds tested hit in one or more screens of this group.
Cruzain inh Det: qHTS Assay for Promiscuous and Specific Inhibitors of Cruzain (with detergent) | Potency, µM, without a hit: max response, negative = inhibition, most hits filed as inhibitors | hit rate 0.43% among 200,000 | purified cruzain, Z-FR-AMC fluorescence, 0.01% Triton | AID 1478, 2009 | Cruzipain (Trypanosoma cruzi), P25779;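 also: plate controls were neutral wells for no effect and buffer without enzyme for full effect; nearly all actives have a fitted effect of over 40% in size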
Target sequence (P25779 123-467 limits assumed): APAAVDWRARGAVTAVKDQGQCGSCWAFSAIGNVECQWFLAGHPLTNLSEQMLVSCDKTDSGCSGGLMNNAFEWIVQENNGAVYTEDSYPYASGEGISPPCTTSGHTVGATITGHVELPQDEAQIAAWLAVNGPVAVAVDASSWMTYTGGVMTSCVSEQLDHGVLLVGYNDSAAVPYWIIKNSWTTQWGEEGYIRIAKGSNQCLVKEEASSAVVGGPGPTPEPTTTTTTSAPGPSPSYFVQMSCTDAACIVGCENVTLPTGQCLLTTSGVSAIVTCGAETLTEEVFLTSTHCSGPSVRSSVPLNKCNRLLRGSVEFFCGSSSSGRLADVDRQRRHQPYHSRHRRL
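15 min RT preincubation of 1.5 nM cruzain with compound, then 2 uM Z-FR-AMC added; kinetic AMC fluorescence, 60 s delta. Triton X-100 0.01%, pH 5.5.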
Cruzain noTriton: qHTS Assay for Promiscuous and Specific Inhibitors of Cruzain (without detergent) | Cruzipain (Trypanosoma cruzi), P25779 | hit rate 2.3% among 200,000 | purified cruzain, Z-FR-AMC fluorescence, no detergent | Potency, µM, inactives show max response, negative = inhibition, most hits filed as inhibitors | AID 1476, 2009;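 also: plate controls were enzyme without inhibitor for no effect and buffer without enzyme for full effect; nearly all actives have a fitted effect of over 40% in size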
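Purified cruzain at 1.5 nM, pre-incubated 15 min with compound at room temperature in 100 mM sodium acetate pH 5.5, 5 mM DTT, 0.00005% Triton X-100. Reaction started with 2 uM Z-FR-AMC; AMC fluorescence increase over 60 s gives rate.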
Numbers without * were called inactive; ? = inconclusive; ! = not confirmed by another sample. Calls follow the shape of the dose curve; as a rule, active = well fitted curve in the direction sought with a large enough effect; inconclusive = small, poorly fitted or top-dose-only effect, or another doubt; inactive = no such curve, though single readings can be large; an effect the other way counts as inactive or inconclusive. Potency is read from the fitted curve at half-maximal effect.

SMILES | Cruzain inh Det | Cruzain noTriton
CN(c1ccccc1)S(=O)(=O)c1ccc(Cl)c(C(=O)Nc2ccc(-c3nc4ccccc4[nH]3)cc2)c1 | -4% | 13µM*
Cc1cnc(CNc2ncnc3ccc(-c4ccoc4)cc23)cn1 | -12% | -17%
N#CCCN/N=C(\Cc1nc2ccccc2[nH]1)c1ccccc1 | 0% | -5%
C/C(CC(=O)Nc1ccc(OCc2ccccc2)cc1)=N\NC(=O)C(=O)Nc1ccc(C)c(Cl)c1 | 1% | 7.9µM*
COc1ccc(C(=O)CN2C(=O)N(c3cc(C)ccc3C)S(=O)(=O)c3ccccc32)cc1 | -1% | ?
c1ccc(Cn2nnc3c(Nc4ccc5c(c4)OCO5)nc(C4CC4)nc32)cc1 | -2% | 16µM*
COc1ccc(NC(=O)CN2CCN(S(=O)(=O)c3ccc(Br)cc3)CC2)cc1 | -2% | 12%
COc1ccc(/C=N/NC(=O)c2cccc([N+](=O)[O-])c2)cc1OC(=O)c1ccc(C)cc1 | 8% | -20%
CCN(CC)c1ccc(NC(=O)/C=C/c2cc(Br)ccc2OC)cc1 | -4% | 25µM*
O=C(Nc1cccc(C(F)(F)F)c1)C1CCN(S(=O)(=O)c2cccc3nsnc23)CC1 | -10% | -2%
Cc1ccc(C)c(SCC(=O)OCC(=O)Nc2ncc(C(F)(F)F)cc2Cl)c1 | ? | 15%
CCCn1c(=O)sc2cc(NC(=O)c3ccccc3Cl)ccc21 | -7% | -5%
Cc1cc(C)cc(N2C(=O)CS(=O)(=O)C23C(=O)N(C)c2ccccc23)c1 (stereo unspecified) | -1% | -20%
COc1ccc(-c2cc(C(F)(F)F)nc(N3CCCCCC3)n2)cc1 | -1% | 6%
CCOC(=O)c1c(-c2ccccc2)oc2ccc(OCc3cccc(Br)c3)cc12 | -6% | 10µM*
COc1cc(/C=C(/C#N)C(=O)NCCc2c[nH]c3ccccc23)ccc1OCc1ccccc1F | 5% | 7.9µM*
O=C(COC(=O)CNC(=O)c1sc2ccccc2c1Cl)Nc1c(Cl)cc(Cl)cc1Cl | 25µM* | ?
Cc1n[nH]c(=S)n1/N=C/c1ccc(OCc2ccc(Cl)cc2Cl)cc1 | -2% | -14%
CCc1ccc2occ(CC(=O)Nc3c(C(=O)Nc4ccc(OC)cc4)oc4ccccc34)c2c1 | -4% | -6%
CCCCC(=O)Nc1nc(C)c(-c2csc(Nc3ccccc3OC)n2)s1 | -3% | ?
Cc1cccc(OCCn2cc(/C=N/NC(=O)c3ccncc3)c3ccccc32)c1 | -8% | ?
CN(C)c1ccc(N=Cc2nc(-c3ccccc3)oc2OC(=O)c2cccc(Br)c2)cc1 | -21% | 25µM*
Cc1ccc(NC(=O)Cn2c(=O)n(Cc3ccc4c(c3)OCO4)c(=O)c3ccccc32)cc1 | -3% | 5%
CCCN(CC1CC1)c1nc(C)nc(Nc2c(Cl)cc(Cl)cc2Cl)c1Cl | -2% | 25µM*!
Cc1ccc(-c2csc(-c3c(N)c(C(=O)c4ccc5c(c4)OCO5)n4ccccc34)n2)cc1 | -2% | ?
SMILES | Cruzain inh Det | Cruzain noTriton
CCC(C)NC(=O)Cn1c(=O)n(-c2ccc(OC)c(OC)c2)c(=O)c2ccccc21 (stereo unspecified) | -1% | 9%
NC(=O)C1(N2CCCCC2)CCN(C(=O)Nc2ccc(F)cc2)CC1 | 0% | 10%
CCc1cccc(C)c1NC(=O)Cn1ncc2c3ccccc3n(Cc3ccccc3)c2c1=O | -5% | 1%
Cc1ccc(NC(=O)COC(=O)CNC(=O)c2ccc3ccccc3c2)c([N+](=O)[O-])c1 | 7.1µM* | 3.2µM*
CCOC(=O)c1cccc(NC(=O)c2ccc3c(c2)nnn3C2CCCC2)c1 | 1% | -10%
CCOC(=O)CCCSc1nc(-c2ccc3c(c2)OCO3)cc(C(F)(F)F)c1C#N | -4% | 25µM*
c1ccc(CNc2cc(-c3ccoc3)ncn2)cc1 | 3% | -25%
NC(=O)CSc1nc2ccccc2n1Cc1ccccc1 | -4% | -3%
Cc1cccc(CSc2nc(-c3cccs3)ccc2C#N)c1 | -2% | ?
Cc1ccc(/C=C(\C#N)C(=O)Nc2cccc(Br)c2)o1 | -1% | 13µM*
N#Cc1c(Oc2ccc3ccccc3c2)sc(C(=O)c2ccccc2)c1N | 4% | 25µM*
Fc1ccc(Nc2nc(SCc3ccccc3F)nc3ccccc23)cc1 | -5% | -8%
Cc1nc(N2CCOCC2)c2c(C(=O)Nc3cccc(C(F)(F)F)c3)c(C)oc2n1 | -2% | -9%
Cc1ccc(C)c2sc(NC(=O)c3ccc(N4CCCCC4)c([N+](=O)[O-])c3)nc12 | 4% | 7.9µM*
COc1cccc([C@@H]2Nc3ccc(C(=O)O)cc3[C@@H]3C=CC[C@@H]32)c1OC | -5% | -21%
N#Cc1ccc(Oc2ccc(-c3nc4ccccc4nc3-c3ccccc3)cc2)cc1C#N | -4% | ?
CCCCNc1nc(Oc2ccc(OCC(N)=O)nn2)nc(N2CCOCC2)n1 | 2% | 9%
CC1(C)C(=O)NC2=C1C(=O)C(=O)c1ccccc12 | -30% | ?
CCOc1ccc(S(=O)(=O)NCCc2csc3nc(-c4cccc(C)c4)nn23)cc1 | -9% | 21%
